High-throughput results deposited in PubChem BioAssay by National Center for Advancing Translational Sciences (NCATS).
The list is not random: actives were taken first. Their share in the collection is about 12%.
JMJD2A Tudor inh – qHTS Assay for Inhibitors of JMJD2A-Tudor Domain | AlphaScreen JMJD2A-Tudor / H3K4me3 peptide binding | Lysine-specific demethylase 4A (Homo sapiens), O75164 | AID 504339, 2011 | Potency, µM (titrated, usually from 114 µM), without a hit: at the highest dose activity change, negative = inhibition, actives largely listed as inhibitors | actives 4.4% (n = 390,000); also: % is scaled to controls: 0 for no effect and ±100 for the full control effect; nearly all actives have a fitted effect of over 50% in size
HP1b binding inh – HTS for Inhibitors of HP1-beta Chromodomain Interactions with Methylated Histone Tails; Chromobox protein homolog 1 (Homo sapiens), P83916; AlphaScreen HP1-beta / biotin-H3K9me3 peptide binding; Potency, µM (series often up to 114 µM), without a hit: top-dose activity change, negative = inhibition, actives largely listed as inhibitors; actives 0.56% (n = 390,000); also: nearly all actives have a fitted effect of over 70% in size
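AlphaScreen: HP1-beta (50 nM) preformed 30 min with biotin-H3(1-18)K9me3 peptide (50 nM) in PBS pH 7.4, 0.01% Tween-20. Compound added for 30 min at RT, then streptavidin donor/nickel chelate acceptor beads (10 ug/mL) for 30 min.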
BAZ2B inh – qHTS Assay for Inhibitors of BAZ2B; Bromodomain adjacent to zinc finger domain protein 2B (Homo sapiens), Q9UIF8; AlphaScreen BAZ2B-H3K14Ac peptide displacement; Potency, µM (highest dose often 114 µM), for inactives: at the highest dose activity change, negative = inhibition, usual class: inhibitors; actives 4.4% (n = 360,000); AID 504333, 2011; also: % is scaled to controls: 0 for no effect and ±100 for the full control effect; nearly all actives have a fitted effect of over 60% in size
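AlphaScreen displacement of biotin-H3(5-23)K14Ac peptide (50 nM final) from BAZ2B (50 nM final) in PBS pH 7.4, 0.01% Tween-20; complex preformed 30 min RT, then compounds (top 110 uM) 30 min RT, beads 20 min dark.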
G9a block – qHTS Assay for Inhibitors of Histone Lysine Methyltransferase G9a. G9a H3K9 monomethylation, AlphaScreen, 2 h. actives 8.8% (n = 350,000). Histone-lysine N-methyltransferase EHMT2 (Homo sapiens), Q96KQ7. Potency, µM (titrated, usually from 102 µM), without a hit: at the top dose activity, negative = inhibition, hits mostly inhibitors; also: % is scaled to controls: 0 for no effect and ±100 for the full control effect; nearly all actives have a fitted effect of over 75% in size
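Step 1: enzyme (final 20 nM) with compound, 15 min RT. Step 2: substrate peptide 500 nM and SAM 20 uM, 2 h RT. Step 3: anti-H3K9me1 antibody and AlphaScreen beads, 10 min, then plate read.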
Sfp inh – qHTS Assay for Inhibitors of Bacillus subtilis Sfp phosphopantetheinyl transferase (PPTase). 4'-phosphopantetheinyl transferase ffp (Bacillus subtilis), Q9F4F7. Biochemical Sfp PPTase activity, qHTS. Potency, µM, inactives show largest response in the series, negative = inhibition, actives largely listed as inhibitors. actives 3.5% (n = 310,000). AID 1490, 2009;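 also: the enzyme is Sfp with the accession as filed and its product quenches rhodamine fluorescence; 0% = enzyme reaction without inhibitor and -100% = no enzyme wells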
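Fluorescence-quenching assay with 15 nM Sfp, 5 uM rhodamine-CoA and 12.5 uM BHQ-2-labelled ybbR peptide in pH 7.6 Hepes/MgCl2 buffer. Enzyme was pre-incubated with compound for 15 min at room temperature. Rate was taken from the 30-min fluorescence change (525/598 nm).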
PLK1 PBD inh – qHTS for Inhibitors of PLK1-PDB (polo-like kinase 1 - polo-box domain): Primary Screen; Plk1 PBD binding of FITC phosphopeptide, fluorescence polarization; Potency, µM, for inactives: max response, negative = inhibition, usual class: inhibitors; actives 2.8% (n = 360,000); Serine/threonine-protein kinase PLK1 (Homo sapiens), P53350; AID 720504, 2013; also: series mostly up to about 57 µM; % is scaled to controls: 0 for no effect and ±100 for the full control effect; nearly all actives have a fitted effect of over 65% in size
Numbers without * were called inactive; ? = inconclusive; . = no result shown; [ ] = dose if it differs, or a comment. Calls follow the shape of the dose curve; as a rule, active = well fitted curve in the direction sought with a large enough effect; inconclusive = small, poorly fitted or top-dose-only effect, or another doubt; inactive = no such curve, though single readings can be large; an effect the other way counts as inactive or inconclusive. Potency is read from the fitted curve at half-maximal effect.

SMILES	JMJD2A Tudor inh	HP1b binding inh	BAZ2B inh	G9a block	Sfp inh	PLK1 PBD inh
CC(C)C[C@@H](CNCC(=O)[C@H](CC(C)C)NC(=O)c1[nH]cnc1C(=O)N[C@H](CN)CC(C)C)NC(=O)c1nc[nH]c1C(=O)N[C@@H](CC(=O)O)C(=O)O	79µM*	38%	.	.	.	-13%
Cc1ccc(C(=O)NCc2ccncc2)cc1S(=O)(=O)N1CCCCC1	-12%	18%	-5%	2%	9%	-1%
Cc1ccccc1CCNC(=O)CCn1nc(C)c2c(C)n(-c3ccccc3)nc2c1=O	-9%	52%	2%	-4%	11%	-5%
COc1ccc(Nc2nc(-c3cccc(Cl)c3)c3c(n2)-c2ccccc2OC3)cc1	6%	34%	7%	-7%[59 µM]	.	.
Cc1ccc(NC(=O)CSc2nc(=O)n(CCCN(C)C)c3c2CCC3)c(C)c1	-8%	13%	-8%	-27%	.	-5%
O=C1CCN2C=Nc3cccc4ccc1c2c34	6%	46%	7%	-9%[2.33 µM]	12%	3.8µM*
CC(C)Cc1ccc(S(=O)(=O)Nc2cc3c(cc2N2CCOCC2)n(C)c(=O)c(=O)n3C)cc1	-12%	7%	-15%	-1%[59 µM]	.	.
CCCS(=O)(=O)c1nc(S(=O)(=O)c2ccc(C)cc2)c(NCC(C)C)s1	-12%	52%	0%	20%[59 µM]	.	.
CCc1cc(-c2n[nH]c(=S)n2C(C)c2ccccc2)cs1 (stereo not given)	-35%	20%	6%	10µM*	-19%	-12%
O=C(O)Cn1cnc2scc(-c3ccccc3)c2c1=O	-8%	38%	-2%	.	-3%	3%
C[C@H](NC(=O)C1CC(=O)N(c2ccc3c(c2)OCO3)C1)C(=O)NC1CCCC1 (stereo not given in full)	?	3%	-14%[57.1 µM]	10%	17%	27µM*
COc1ccc2[nH]c(C(=O)N3CCC(CO)(Cc4cccc(C(F)(F)F)c4)CC3)c(C)c2c1	-29%	11%	-38%	79µM*	16%	4%
Cc1nn(CCC(=O)NCCc2ccccc2Cl)c(=O)c2nn(-c3ccccc3)c(C)c12	-17%	-5%	-6%	-1%	14%	30µM*
O=c1[nH]c(/C=C\c2ccc(O)cc2)nc(O)c1[N+](=O)[O-]	0%	48%	-26%	71µM*	18%	4%
CO[C@]1(NC(=O)C2SC(=C(C(N)=O)C(=O)O)S2)C(=O)N2C(C(=O)O)=C(CSc3nnnn3C)CS[C@H]21 (stereo not given in full)	.	.	.	17%[21.5 µM]	-18%	.
COC(=O)c1ccccc1NC(=O)CSc1cc(-c2ccccc2)nc(C)n1	9%	43%	-3%	10%[59 µM]	.	.
CC(=O)NNC(=S)NC(=O)c1cccc([N+](=O)[O-])c1	8.9µM*	?	?	?	11µM*	24µM*
COc1cccc(CNC(=O)CCn2ccc3cc(S(=O)(=O)N4CCC(C)CC4)ccc32)c1	-17%	36%	14%	18%	9%	-27%
O=C(c1cc(-c2ccc(Br)cc2)nc2ccccc12)N1CCN(c2ccccc2O)CC1	?	-18%	-12%	50µM*	.	-7%
Cc1csc(=Nc2cccnc2)n1CC1CCCCC1	-22%	6%	45µM*	?	-11%	-11%
CC1(C)CC(=O)C(CC2=C(O)CC(C)(C)CC2=O)=C(O)C1	-16%	40%	7%	4.5µM*	?	-10%
CCOC(=O)NNc1ccc(C(F)(F)F)cn1	10µM*	12%	1%	7%	?	1%
CCCNC(=O)OC[C@@H]1O[C@H](CCO/N=C\[C@@H](C)[C@H](OCc2ccccc2)C(C)C)C=C[C@@H]1Oc1ccc(OC)cc1	.	.	.	.	13%	.
CCn1c(=NC(=O)c2ccc(S(=O)(=O)N3CCCCC3)cc2)sc2cccc(OC)c21	21%	132%	11%	97%[59 µM]	.	.
C=CC1=C2C=C(C3CC3)N(Cc3ccco3)C=C2C(=O)C(C)(OC(=O)c2ccco2)C1=O (stereo not given)	.	.	.	.	8%	.
SMILES	JMJD2A Tudor inh	HP1b binding inh	BAZ2B inh	G9a block	Sfp inh	PLK1 PBD inh
CCOC(=O)c1c(CN2CCN(CCO)CC2)n(-c2ccccc2)c2cc(Br)c(O)cc12	-30%	9%	-26%	?	-8%	-1%
Cc1cc(/C=C(\C#N)C(N)=O)c(C)n1-c1ccc(N2CCOCC2)c([N+](=O)[O-])c1	?	?	?	?	-17%	2%
O=C(C1CC(=O)N(c2ccc(F)c(Cl)c2)C1)N1CCOCC1 (stereo not given)	.	.	.	.	.	4%
N=C1C2=C3Sc4ccccc4N3CCCC2=NN1c1cccc(S(=O)(=O)O)c1	-19%	23%	?	?	89µM*	?
CC1(C)Cc2nc3oc4c(=S)nc[nH]c4c3cc2CO1	25µM*	25%	7%	45µM*	22µM*	-25%
CO[C@H]1COC(=O)[C@@H](Cc2ccccc2)NC(=O)[C@@H](C)COC(=O)C/C=C\[C@@H]1C	.	.	.	.	22%	.
CCC(=O)NCCCC[C@H](NC(=O)OCc1ccccc1)C(=O)Nc1ccc2c(C)cc(=O)oc2c1	.	.	.	.	6%	.
COc1cc2c(cc1OC)CN(Cc1ccc(C)cc1)CC2	-15%	26%	-8%	.	-1%	-5%
CC(C)(O)C(=O)NNC(=S)Nc1cccc(C(F)(F)F)c1	-13%	29%	-7%	7.9µM*	8%	3%
O=C(Nc1cccc(C(=O)Nc2ccc(Br)cc2)c1)c1ccccc1	6%	32%	2%	24%[59 µM]	16%	1%
O=C(Nc1ccc(C(=O)N2CCCc3ccccc32)cc1)c1cccs1	100µM*	9%	-3%	29%	-9%	-9%
CSc1ccc(CNC(=O)CCn2c(=O)c3cccn3c3ccc(F)cc32)cc1	-13%	28%	-12%	-3%[59 µM]	.	.
CCCn1c(=NC(=O)c2cc3ccccc3o2)c(C(=O)OCC)cc2c(=O)n3ccccc3nc21	8%	60%	2%	2%[59 µM]	.	.
COc1ccc(N2CCN(CCNC(=O)Nc3ccc(C)c(Cl)c3)CC2)cc1	-28%	2%	-35%	25µM*	9%	-17%
NS(=O)(=O)c1cccc(NC(=S)NC(=O)c2cccc([N+](=O)[O-])c2)c1	-20%	?	-10%	.	50µM*	?
COc1ccc(-c2cc3nc(C)c(CCC(=O)Nc4ccccc4C(C)=O)c(C)n3n2)c(OC)c1	-2%	39%	-3%	-7%[59 µM]	.	.
O=C(CSc1oc(-c2ccc(F)cc2)nc1S(=O)(=O)c1ccc(F)cc1)NCC1CCCO1 (stereo not given)	-17%	8%	8%	?	1%	4%
